Experimental data published in PubChem BioAssay AID602410 (Johns Hopkins Ion Channel Center, 2012).
Hit rate of the full screen: of about 340,000 compounds, about 2,800 (0.82%) were called active.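 How the source made its calls: active means B-score under library mean minus 4 SD, starting fluorescence ratio at most library mean plus 5 SD; inactive means the rest.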 The list comes from a sample in which actives are over-represented; it also holds similar structures and randomly drawn compounds.

biological target: Potassium channel subfamily K member 3 (Homo sapiens) (UniProt O14649); experiment: human KCNK3 channel inhibitors, primary screen, CHO cells, FluxOR thallium flux, B-score (AID 602410); conditions: FluxOR fluorescence, at 10 µM; active compounds read low;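 on B-score: more negative B-score means stronger inhibition of thallium flux through KCNK3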
Sequence (O14649 whole entry, looked up): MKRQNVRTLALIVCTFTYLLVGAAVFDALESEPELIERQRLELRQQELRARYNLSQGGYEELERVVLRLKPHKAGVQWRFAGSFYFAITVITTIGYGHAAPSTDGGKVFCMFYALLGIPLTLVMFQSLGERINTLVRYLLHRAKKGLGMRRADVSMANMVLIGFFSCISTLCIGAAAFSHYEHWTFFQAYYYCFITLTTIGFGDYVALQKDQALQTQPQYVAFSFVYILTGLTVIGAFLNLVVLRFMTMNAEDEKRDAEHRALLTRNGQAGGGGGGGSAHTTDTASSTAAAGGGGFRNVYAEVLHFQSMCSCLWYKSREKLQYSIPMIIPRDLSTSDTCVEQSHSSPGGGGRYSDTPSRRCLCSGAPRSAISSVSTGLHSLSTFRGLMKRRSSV

SMILES | B-score
C=CCSc1nnc(N2C(=O)C(O)=C(C(=O)c3ccco3)C2c2ccc(F)cc2)s1 (configuration not stated) | -10.6 (active)
Cc1cc(OCC(=O)NC2CCN(C)CC2)ccc1[N+](=O)[O-] | inactive
CCN(CC(=O)NCc1ccc(F)cc1)S(=O)(=O)c1ccc(Cl)s1 | inactive
COc1ccc(C(c2nnnn2C2CCCCC2)N2CCN(c3ccccc3F)CC2)cc1 (configuration not stated) | inactive
CC1COc2ccccc2N1C(=O)c1cccnc1Cl (configuration not stated) | inactive
NNC(=O)c1cccc(COCC(F)(F)C(F)F)c1 | inactive
Cc1cccc(N(C(=O)Cn2nnc(-c3ccc(C)o3)n2)C(C(=O)NC2CCCC2)c2ccncc2)c1 (configuration not stated) | inactive
CC1(C)CC(=O)C/C(=N\NC(=O)c2cccs2)C1 | inactive
O=C(NCCCO)c1cc2c([nH]c3ccccc32)c(-c2ccc(F)cc2)n1 | inactive
C=C1CCC(N(O)c2cc(C)on2)C(=C)CCC2C1CC2(C)C (configuration not stated) | inactive
O=C(c1cc(-c2ccc(O)cc2)on1)N1CCOCC1 | inactive
CCOC(=O)c1sc(-c2cccc([N+](=O)[O-])c2)cc1N | inactive
Cc1ccc(CN(CC(=O)NCC2CCCO2)S(=O)(=O)c2ccc(C)cc2)cc1 (configuration not stated) | inactive
COc1ccc(C(=O)c2c3ccc([N+](=O)[O-])cc3[n+]([O-])n2CCCN)cc1 | inactive
Cc1ccc(NC(=O)COC(=O)C2CC2)cc1S(=O)(=O)N1CCOCC1 | inactive
COc1ccccc1C(=O)NCC(=O)NCCSc1ccc(Br)cc1 | inactive
CCc1ccc(C(CNc2nc(C(F)(F)F)nc3ccccc23)N(C)C)cc1 (configuration not stated) | inactive
Cc1ccc(NC(=O)COC(=O)CNC(=O)c2ccc(Cl)cc2Cl)cc1S(=O)(=O)N1CCOCC1 | -10.7 (active)
CN(CC(=O)Nc1ccc(S(=O)(=O)N2CCCC2)cc1)Cc1ccc(Cl)c(Cl)c1 | inactive
CCN(CC)CCN(C(=O)c1cc(Cl)sc1Cl)c1nc2cc3c(cc2s1)OCO3 | -8.98 (active)
COc1cccc(CN(C)CC(O)COC(c2ccccc2)c2ccccc2C)c1 (configuration not stated) | -12.7 (active)
Cc1ccc(CSc2nc3[nH]ncc3c(=O)[nH]2)cc1 | inactive
C=CCN(N=Nc1cccc([N+](=O)[O-])c1)c1cccc([N+](=O)[O-])c1 | -9.23 (active)

SMILES | B-score
Cn1c(=O)c2sccc2n(Cc2ccc(Br)cc2)c1=O | inactive
N/C(Cc1ccc([N+](=O)[O-])cc1)=N\OC(=O)COc1ccc2ccccc2c1 | -8.91 (active)
CC(=O)c1c(C)c[nH]c1C | inactive
COC(=O)C1=C(C)N(C(C)c2ccccc2)C(=O)/C1=C\c1ccco1 (configuration not stated) | -9.57 (active)
COc1ccccc1CN1CCN(C(c2ccccc2)c2ccccc2)CC1 | inactive
COc1ccc(NC(=O)CN(C)C(=O)/C=C/c2cn(Cc3ccccc3)nc2-c2cccnc2)cc1 | inactive
N#Cc1cccc(NC(=O)COC(=O)c2ccccc2C(=O)c2ccc(Cl)c([N+](=O)[O-])c2)c1 | -11.8 (active)
O=C(COC(=O)c1cccs1)NCc1cccs1 | inactive
COc1ccc(CC(=O)NCc2nnc(SCC(=O)Nc3nccs3)n2C)cc1 | inactive
COc1ccc(F)cc1C(=O)C1CCCN(C(=O)CCc2ccccn2)C1 (configuration not stated) | inactive
CC(C)(C)N1CC(c2nc3ccccc3n2Cc2ccc(F)cc2)CC1=O (configuration not stated) | inactive
Cc1ccc(NC(=S)N2CCCC(c3ccccc3)=N2)cc1 | -8.89 (active)
O=C(C1CC(=O)N(c2ccc(Br)cc2)C1)N1CCCC1 (configuration not stated) | inactive
O=C(CSc1nc(Nc2ccccc2)nc(N2CCOCC2)n1)Nc1cc(Cl)ccc1O | -11.6 (active)
COC(=O)c1ccc(CN2C(=O)NC(c3ccccc3)(c3ccccc3)C2=O)o1 | inactive
CCCCn1c(N)c(N(CCOC)C(=O)c2cccc(S(=O)(=O)N(C)c3ccccc3)c2)c(=O)[nH]c1=O | inactive
CCCc1cc(C(=O)N2CCCC(CO)(CCCc3ccccc3)C2)n(C)n1 (configuration not stated) | -9.3 (active)
O=C(CSc1nc2ccccc2c(=O)n1Cc1ccc(F)cc1)NCC1CCCO1 (configuration not stated) | inactive
Cc1ccc(NCc2n[nH]c(=S)n2-c2ccccc2)cc1Cl | inactive
c1ccc(C(c2ccccc2)N2CCN(Cc3nnnn3C3CCCCC3)CC2)cc1 | -10.8 (active)
Cc1nn(CC(=O)Nc2ccc(N(C)C)cc2)c(C)c1[N+](=O)[O-] | inactive
COc1ccc(Cl)cc1C=CC=Nc1ccc(S(N)(=O)=O)cc1 | inactive
Cc1cc(C)c2cc(CN(Cc3nnnn3Cc3ccc(F)cc3)C3CCCC3)c(=O)[nH]c2c1 | inactive

SMILES | B-score
C=CCSc1nc(Cc2ccc(Cl)cc2)nc2ccccc12 | inactive
O=C(Nc1ccccc1N1CCCC1)c1ccc(F)c(S(=O)(=O)N2CCOCC2)c1 | inactive
COC(c1ccccc1)c1nnc(CCC(=O)N2CCN(CCOc3ccccc3)CC2)o1 (configuration not stated) | inactive
O=C(c1cc2ccccc2o1)N1CCN(c2cccc(C(F)(F)F)c2)CC1 | inactive
COC(=O)c1ccc(-n2cnc3ccccc32)nc1 | inactive
O=C(c1ccc(F)cc1)C1CCN(Cc2cn[nH]c2-c2ccccc2)CC1 | inactive
C=CCOc1cccc(C2C(C(=O)c3ccc(C)o3)=C(O)C(=O)N2c2nnc(C)s2)c1 (configuration not stated) | inactive
Cc1cc(C)cc(NC(=O)C2CCCN(S(=O)(=O)c3ccc4[nH]c(=O)ccc4c3)C2)c1 (configuration not stated) | inactive
Cc1c(C(=O)NC2CCCCC2)oc2ccccc12 | inactive
CC(C)(C)n1nnnc1C(c1cccs1)N(Cc1cccnc1)CC1CCCO1 (configuration not stated) | inactive
CSc1nccc(NC(=O)c2ccc(C(C)(C)C)cc2)n1 | -10.4 (active)
COc1nc(NCc2ccc(Cl)cc2)nc(OC)n1 | inactive
C#CC(C)(C)NC(=O)c1cnc(-c2ccccc2)nc1-c1ccccc1 | inactive
O=C(O)C(CCc1ccccn1)c1ccccc1 (configuration not stated) | inactive
O=C(OCCOCn1cc(Br)c(=O)[nH]c1=O)c1ccccc1 | inactive
Cc1cccc2cc3c(N)c(C(=O)N4CCCc5ccccc54)sc3nc12 | inactive
CN(C)CCN(C(=O)C1CCCCC1)c1nc2cc3c(cc2s1)OCO3 | inactive
O=C1C(Cl)=C(Oc2ccccc2)C(=O)c2ccccc21 | inactive
Cc1ccc(OCCOc2cccc(/C=N/NC(N)=O)c2)cc1 | inactive
CCC(=O)c1ccc(OC(=O)/C=C/c2cc(OC)c(OC)c(OC)c2)cc1 | inactive
O=c1c(-c2ccc3c(c2)OCCO3)c(C(F)(F)F)oc2cc(O)cc(O)c12 | inactive
